Where “and” joins values, the source holds several entries; their conditions need not be identical. Identical values can stand only once. Some compounds were tested as several samples or in several runs, with calls that do not always agree. Calls of active or inactive are those of the source. How the source made its calls: active means hit-call score of the fitted dose curve at least 0.9, where 1 is the maximum; inactive means score below 0.9.
Assays:
[1] = read-out: Interleukin-6 (IL6), IL6 (gene 3569); assay: BSK_CASM3C_IL6: BioMAP Diversity Plus: CASM3C Assay for Interleukin-6 (IL6) Biomarker Activity for (AID 2283040); details: primary human coronary artery smooth muscle cells; actives raise or lower the signal
[2] = read-out: Tissue plasminogen activator (tPA), PLAT (gene 5327); assay: BSK_BE3C_tPA: BioMAP Diversity Plus: BE3C Assay for Tissue plasminogen activator (tPA) Biomarker Activity (AID 2283041); details: primary human bronchial epithelial cells; actives raise or lower the signal
In short: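 Primary human bronchial epithelial cells in the BE3C system, exposed to compound for 24 h. tPA was quantified by ELISA; DMSO served as baseline, with gain or loss of signal fitted. Cytotoxicity checked in parallel cultures by SRB total-protein staining.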

[3] = read-out: Interleukin-8 (IL8), CXCL8 (gene 3576); assay: BSK_CASM3C_IL8: BioMAP Diversity Plus: CASM3C Assay for Interleukin-8 (IL8) Biomarker Activity (AID 2283042); details: primary human coronary artery smooth muscle cells; actives raise or lower the signal;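 further: IL-8 protein level quantified by ELISA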
[4] = read-out: Human Leukocyte Antigen - DR isotype (HLADR), HLA-DRA (gene 3122); assay: BSK_CASM3C_HLADR: BioMAP Diversity Plus: CASM3C Assay for Human Leukocyte Antigen - DR isotype (HLADR) Biomarker Activity (AID 2283043); details: primary human coronary artery smooth muscle cells; actives raise or lower the signal;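 further: cell-surface HLA-DR protein level quantified by ELISA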
[5] = read-out: Macrophage colony-stimulating factor (MCSF), CSF1 (gene 1435); assay: BSK_CASM3C_MCSF: BioMAP Diversity Plus: CASM3C Assay for Macrophage colony-stimulating factor (MCSF) Biomarker Activity (AID 2283044); details: primary human coronary artery smooth muscle cells; actives raise or lower the signal;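 further: M-CSF protein amount quantified by ELISA after 24 h exposure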
[6] = read-out: Low-density lipoprotein receptor (LDLR), LDLR (gene 3949); assay: BSK_CASM3C_LDLR: BioMAP Diversity Plus: CASM3C Assay for Low-density lipoprotein receptor (LDLR) Biomarker Activity (AID 2283045); details: primary human coronary artery smooth muscle cells; actives raise or lower the signal;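 further: LDLR protein level on the cell surface quantified by ELISA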
[7] = read-out: Monocyte Chemoattractant Protein-1 (MCP1), CCL2 (gene 6347); assay: BSK_CASM3C_MCP1: BioMAP Diversity Plus: CASM3C Assay for Monocyte Chemoattractant Protein-1 (MCP1) Biomarker Activity (AID 2283046); details: primary human coronary artery smooth muscle cells; actives raise or lower the signal;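 further: MCP-1 level quantified by ELISA 24 h after dosing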
[8] = BSK_CASM3C_Proliferation: Cell Proliferation Assessment in the BioMAP Diversity Plus: CASM3C Assay (AID 2283047); details: primary human coronary artery smooth muscle cells;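 further: sulforhodamine B total protein stain as relative cell number at 560 nm; sub-confluent cells exposed 48 h before staining; fitted both ways against DMSO so gain or loss of cell number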
[9] = read-out: Monokine induced gamma interferon (MIG), CXCL9 (gene 4283); assay: BSK_CASM3C_MIG: BioMAP Diversity Plus: CASM3C Assay for Monokine induced gamma interferon (MIG) Biomarker Activity (AID 2283048); details: primary human coronary artery smooth muscle cells; actives raise or lower the signal;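 further: MIG protein level measured by ELISA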
[10] = read-out: serum amyloid A (SAA), SAA1 (gene 6288); assay: BSK_CASM3C_SAA: BioMAP Diversity Plus: CASM3C Assay for serum amyloid A (SAA) Biomarker Activity (AID 2283049); details: primary human coronary artery smooth muscle cells; actives raise or lower the signal;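 further: SAA protein level quantified by ELISA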

Measured: AC50

OB(O)O
inactive: all assays above

Cc1nn(C)c(Oc2ccccc2)c1C=NOCc1ccc(C(=O)OC(C)(C)C)cc1
active: [8] 20 µM
inactive: all other assays above

CCOC(=O)C(C)Oc1ccc(Oc2nc3ccc(Cl)cc3o2)cc1 (stereo not given)
inactive: all assays above

CCCN(CCC)c1c([N+](=O)[O-])cc(C(F)(F)F)c(N)c1[N+](=O)[O-]
active: [8] 28.1 µM
inactive: all other assays above

CCNc1nc(N)nc(Cl)n1
active: [10] 20 µM
inactive: all other assays above

CCCOC(=O)NCCCN(C)C
inactive: all assays above

CC1(C)C(C=C(Cl)Cl)C1C(=O)OCc1cccc(Oc2ccccc2)c1 (stereo not given)
active: [1] 6.26 µM
inactive: all other assays above

CCCCOCCOCCOCc1cc2c(cc1CCC)OCO2
inactive: all assays above

O=C(O)c1ccccc1
inactive: all assays above

C=CCOC(Cn1ccnc1)c1ccc(Cl)cc1Cl (stereo not given)
inactive: all assays above

CCC(C)OC(=O)N1CCCCC1CCO (stereo not given)
inactive: all assays above

CCCCOC(=O)C(C)Oc1ccc(Oc2ccc(C(F)(F)F)cn2)cc1 (stereo not given)
inactive: all assays above

CC(=O)S[C@@H]1CC2=CC(=O)CC[C@]2(C)[C@H]2CC[C@@]3(C)[C@@H](CC[C@@]34CCC(=O)O4)[C@H]12
active: [3] 23.6 µM | [4] 27.3 µM | [7] 20 µM | [8] 31.4 µM
inactive: all other assays above

COC(=O)CSc1cc(N=c2sc(=O)n3n2CCCC3)c(F)cc1Cl
active: [2] 0.79 µM | [5] 3.97 µM | [8] 29.6 µM
inactive: all other assays above

O=C(c1ccc(O)cc1O)c1ccc(O)cc1O
inactive: all assays above

CCOC(=O)c1ccc(O)cc1
inactive: all assays above

N#CSCSc1nc2ccccc2s1
active: [1] 8.6 µM and 36.5 µM | [2] 5.25 µM | [3] 10.8 µM and 31.2 µM | [4] 2.62 µM and 36.7 µM | [5] 6.33 µM and 26.9 µM | [6] 8.61 µM | [7] 9.06 µM and 29.6 µM | [8] 1.33 µM and 5.49 µM | [9] 7.5 µM and 18.8 µM | [10] 4.93 µM and 33.5 µM
inactive: [2] | [6]

CN(C)C(=O)Nc1ccc(Cl)c(Cl)c1
inactive: all assays above

c1ccc(Nc2ccccc2)cc1
inactive: all assays above

S=C([S-])NCCNC(=S)[S-].[Mn+2]
active: [1] 12.2 µM | [8] 29.9 µM
inactive: all other assays above

S=C(S)NCCNC(=S)S.[Mn+2].[S-]C([S-])=NCCN=C([S-])[S-].[Zn+2]
active: [4] 10 µM | [5] 5.89 µM | [6] 10 µM and 5.32 µM | [8] 14.2 µM [middle of 4 runs]
inactive: [1] | [2] | [3] | [4] | [5] | [6] | [7] | [8] | [9] | [10]

COC(=O)c1ccccc1S(=O)(=O)NC(=O)Nc1nc(OC(F)F)cc(OC(F)F)n1
inactive: all assays above

CCOC(=O)C(C)Oc1ccc(Oc2cnc3cc(Cl)ccc3n2)cc1 (stereo not given)
inactive: all assays above

CCCN(CCC)C(=O)SCC
inactive: all assays above

CCCOC(=O)c1ccc(C(=O)OCCC)nc1
inactive: all assays above

COC(=O)c1ccc(I)cc1S(=O)(=O)NC(=O)Nc1nc(C)nc(OC)n1
inactive: all assays above

CC(C)(c1ccc(O)cc1)c1ccc(O)cc1
inactive: [1] | [2] | [3] | [4] | [5] | [6] | [7] | [8] | [9] | [10]
active: [2] 8.08 µM

c1ccc2[nH]c(-c3cscn3)nc2c1
inactive: all assays above

O=C(c1ccccc1)C1CCCCC1
active: [2] 33.3 µM
inactive: all other assays above

N[C@@H](Cc1cc(I)c(Oc2ccc(O)c(I)c2)c(I)c1)C(=O)O
active: [2] 16 µM
inactive: all other assays above

COc1nc(C)nc(NC(=O)NS(=O)(=O)c2ccccc2OCCCl)n1
active: [7] 0.441 µM
inactive: all other assays above

COC(=O)c1ccc(CNS(C)(=O)=O)cc1S(=O)(=O)NC(=O)Nc1nc(OC)cc(OC)n1
inactive: all assays above

CCCCCCC(C)OC(=O)COc1nc(F)c(Cl)c(N)c1Cl (stereo not given)
inactive: [1] | [2] | [6]
active: [3] 32.9 µM | [4] 31.9 µM | [5] 30.2 µM | [7] 29.9 µM | [8] 36.1 µM | [9] 31.6 µM | [10] 25.7 µM

CSC(=O)c1cccc2nnsc12
inactive: all assays above

C#CCOC(=O)[C@@H](C)Oc1ccc(Oc2ncc(Cl)cc2F)cc1
inactive: all assays above

CCSC(=O)N(CC(C)C)CC(C)C
inactive: all assays above

COCCO
inactive: all assays above

O=C(Nc1ccc([N+](=O)[O-])cc1Cl)c1cc(Cl)ccc1O
active: [1] 0.308 µM | [3] 2.27 µM | [4] 0.899 µM | [8] 1.03 µM | [9] 0.764 µM | [10] 1.56 µM
inactive: [2] | [5] | [6] | [7]

Oc1ccc(C(c2ccc(O)cc2)C(Cl)(Cl)Cl)cc1
active: [5] 9.36 µM | [8] 20 µM
inactive: all other assays above

C[C@]12CC[C@@H]3c4ccc(O)cc4C[C@@H](CCCCCCCCCS(=O)CCCC(F)(F)C(F)(F)F)[C@H]3[C@@H]1CC[C@@H]2O (stereo not given in full)
active: [6] 2.73 µM
inactive: all other assays above

CCN(CC)C(=O)c1cccc(C)c1
inactive: all assays above

CCC(O)=C1C(=O)CC(C(=O)O)CC1=O (stereo not given)
inactive: all assays above

CC(C)(C)[C@@H](O)[C@@H](Cc1ccc(Cl)cc1)n1cncn1
inactive: all assays above

C[C@]12C[C@H](O)[C@H]3[C@@H](CCC4=CC(=O)CC[C@@]43C)[C@@H]1CC[C@@H]2C(=O)CO
active: [1] 0.447 µM | [3] 0.551 µM | [6] 21.1 µM | [7] 0.573 µM | [8] 0.397 µM | [10] 0.668 µM
inactive: [2] | [4] | [9]

CC(=O)[C@H]1CC[C@H]2[C@@H]3CCC4=CC(=O)CC[C@]4(C)[C@H]3CC[C@]12C
active: [4] 8.61 µM | [7] 3.95 µM | [8] 12.7 µM
inactive: all other assays above

COC(=O)c1c(Cl)nn(C)c1S(=O)(=O)NC(=O)Nc1nc(OC)cc(OC)n1
inactive: all assays above

CCCCC(CC)COC(=O)c1ccccc1C(=O)O (stereo not given)
inactive: all assays above

COC(=O)c1ccccc1C(=O)O
inactive: all assays above

COC(=O)c1cccc(C)c1S(=O)(=O)NC(=O)Nc1nc(OCC(F)(F)F)nc(N(C)C)n1
inactive: all assays above

CC(C)CCCCCCc1ccc(O)cc1
active: [1] 36.9 µM | [2] 14.5 µM | [3] 36.2 µM | [4] 28.8 µM | [5] 31.2 µM | [7] 34.3 µM | [8] 15 µM | [9] 35.8 µM | [10] 30.9 µM

CCCCOC(=O)[C@@H](C)Oc1ccc(Oc2ccc(C(F)(F)F)cn2)cc1
inactive: all assays above

O=C(O)C1(C(=O)Nc2ccc(Cl)cc2Cl)CC1
inactive: all assays above

CCCCC(CC)CN1C(=O)C2C3C=CC(C3)C2C1=O (stereo not given)
inactive: all assays above

COc1c(Cl)ccc(Cl)c1C(=O)O
inactive: all assays above

CCOC(=O)[C@H](C)Oc1ccc(Oc2nc3ccc(Cl)cc3o2)cc1
inactive: all assays above

C#C[C@]1(O)CC[C@H]2[C@@H]3CCC4=CC(=O)CC[C@@H]4[C@H]3CC[C@@]21CC
active: [10] 6.06 µM
inactive: all other assays above

CCCCCOC(=O)COc1cc(N2C(=O)C3=C(CCCC3)C2=O)c(F)cc1Cl
active: [5] 14.4 µM | [8] 12.6 µM | [9] 25.5 µM
inactive: all other assays above

CCN(Cc1c(F)cccc1Cl)c1c([N+](=O)[O-])cc(C(F)(F)F)cc1[N+](=O)[O-]
active: [6] 13.5 µM | [8] 12.3 µM
inactive: all other assays above

CCOC(=O)COc1cc(-n2ncc(C(F)(F)F)c(C)c2=O)c(F)cc1Cl
inactive: all assays above

CCOC(=O)NCCOc1ccc(Oc2ccccc2)cc1
active: [8] 7.68 µM
inactive: all other assays above

— PubChem BioAssay (EPA / NIEHS)
